Reference: PubChem BioAssay (NCI)
About 83,000 compounds went through this panel and 20% of them were active in at least one assay; those are over-represented in the sample as a whole.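 Activity criterion: percent growth below 10, measured after cells in 96-well plates were exposed to a single compound concentration for 48 hours.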 A number with no mark means an inactive call. Active and inactive are the calls of the source.

Legend:
Assay in all cases: NCI-60 one-dose screen, 48 h (100 = growth as untreated, 0 = no growth, -100 = all killed)
Conditions in all cases: 10 µM
NCI-H23 lung = tested on: NCI-H23 lung
NCI-H226 lung = tested on: NCI-H226 lung
NCI-H322M lung = tested on: NCI-H322M lung
HOP-62 NSCLC = tested on: HOP-62 NSCLC
NCI-H460 lung = tested on: NCI-H460 lung
HOP-92 NSCLC = tested on: HOP-92 NSCLC
NCI-H522 lung = tested on: NCI-H522 lung
A549/ATCC NSCLC = tested on: A549/ATCC NSCLC
786-0 renal = tested on: 786-0 renal
COLO 205 colon = tested on: COLO 205 colon
DU-145 prostate = tested on: DU-145 prostate
K-562 leukemia = tested on: K-562 leukemia
MALME-3M melanoma = tested on: MALME-3M melanoma
MDA-MB-231 breast = tested on: MDA-MB-231 breast
SF-268 CNS = tested on: SF-268 CNS
SF-295 CNS = tested on: SF-295 CNS
SF-539 CNS = tested on: SF-539 CNS
UACC-257 melanoma = tested on: UACC-257 melanoma
M14 melanoma = tested on: M14 melanoma

Row | SMILES | growth (NCI-H23 lung) | growth (NCI-H226 lung) | growth (NCI-H322M lung) | growth (HOP-62 NSCLC) | growth (NCI-H460 lung) | growth (HOP-92 NSCLC) | growth (NCI-H522 lung) | growth (A549/ATCC NSCLC) | growth (786-0 renal) | growth (COLO 205 colon) | growth (DU-145 prostate) | growth (K-562 leukemia) | growth (MALME-3M melanoma) | growth (MDA-MB-231 breast) | growth (SF-268 CNS) | growth (SF-295 CNS) | growth (SF-539 CNS) | growth (UACC-257 melanoma) | growth (M14 melanoma)
1 | O=C(CNc1nc(-c2ccccc2)cs1)Nc1cccc(Cl)c1 | 28.4% | 44.8% | 62.3% | 46.6% | 44.8% | -5.42% (active) | 4.23% (active) | 38.7% | 54.6% | 40.3% | 53.5% | 19.6% | 64.1% | 30.8% | 30.6% | 22.4% | 42.3% | 62.9% | 34%
2 | CN1CCN(Cc2ccc(C(=O)Nc3cccc(Nc4ccc5c(O)cccc5n4)c3)cc2C(F)(F)F)CC1 | -69.8% (active) | 41.3% | -18.6% (active) | -47.2% (active) | -18.5% (active) | -37.3% (active) | -83.9% (active) | -14.2% (active) | -55.9% (active) | -78.6% (active) | -1.97% (active) | 8.33% (active) | -95.9% (active) | -59.5% (active) | 2.2% (active) | -69.3% (active) | -91.5% (active) | -78.7% (active) | -87.3% (active)
3 | O=C(CSc1nnc(-c2c[nH]c3ccccc23)n1-c1ccccc1)Nc1ccc(C(=O)/C=C/c2ccc(Cl)cc2)cc1 | 61.5% | 74.8% | 89% | 85.8% | 88.2% | 87.3% | 76.8% | 79.3% | 93.6% | 89.7% | 79.7% | 59.4% | 61.6% | 79.3% | 56.9% | 65.3% | 63.9% | 104% | 81.8%
4 | O=C(NO)c1ccc(CNC(=O)[C@H]2Cc3c([nH]c4ccccc34)[C@H](c3ccccc3)N2)cc1 | 34% | 64.2% | 43.2% | 18.7% | 27.7% | -2.26% (active) | -8.88% (active) | 50.6% | 53.9% | -55.5% (active) | 29.5% | 11.6% | 15.2% | 7.55% (active) | 40.3% | 17.7% | 34% | 21.4% | 27.5%
5 | CCOc1ccc(/C=N/NC(=O)Cn2nc(Cc3ccc([N+](=O)[O-])cc3)c3onc(C)c3c2=O)cc1 | 28.8% | -21.1% (active) | 29.4% | -17.3% (active) | -9.53% (active) | -44.6% (active) | 47.6% | -23.6% (active) | -79.7% (active) | 53.7% | -15.2% (active) | 62.5% | -2.13% (active) | -19.9% (active) | -8.68% (active) | 1.32% (active) | -64.5% (active) | 70.3% | 50.9%
6 | O=C(CSc1nnc(-c2c[nH]c3ccccc23)n1-c1ccccc1)c1ccc(Br)cc1 | 54% | 39.1% | 45.7% | 73.6% | 34.5% | 28.1% | 46.3% | 29.9% | 82.4% | 13.5% | 58.5% | 82% | 71% | 66% | 49.1% | 33.7% | 62% | 52.6% | 51%
7 | CCOc1ccc(/C=N/NC(=O)Cn2nc(Cc3ccccc3)c3onc(C)c3c2=O)cc1 | 37.4% | -19.3% (active) | 50.5% | -39.3% (active) | 16.7% | -45.9% (active) | 11.4% | 11.6% | -51.9% (active) | 29.2% | 30.6% | 75% | -11.8% (active) | 9.5% (active) | -9.54% (active) | 10.8% | -47.2% (active) | 66.2% | 57.6%
8 | CN1CCN(Cc2ccc(NC(=O)c3cncc(C#Cc4cnc5ccc(N[C@H]6CCOC6)nn45)c3)cc2C(F)(F)F)CC1 | -80.4% (active) | -89.1% (active) | -95.3% (active) | -80% (active) | -76.1% (active) | -79.4% (active) | -69.1% (active) | -59.9% (active) | -75.6% (active) | -79.6% (active) | -99.9% (active) | 0.651% (active) | -97.3% (active) | -92.4% (active) | -74.5% (active) | -98.4% (active) | -99.7% (active) | -84.1% (active) | -82% (active)
9 | O=C(Nc1nc2ccccc2s1)c1ccc(Br)cc1 | 74% | 67.4% | 83.4% | 101% | 81.6% | 100% | 75.3% | 84.9% | 99.6% | 107% | 97.2% | 64.1% | 85.2% | 93.4% | 112% | 67.3% | 92.8% | 85% | 96%
10 | Cc1ccc(-c2cc(C(=O)N=Nc3c(O)[nH]c4ccc(Br)cc34)c3ccccc3n2)cc1 | 51.2% | 65.3% | 80.9% | 86.1% | 47.3% | 87.6% | 78.7% | 85.8% | 88.6% | 108% | 85.8% | 17.8% | 80.2% | 41.7% | 80.9% | 76.5% | 76% | 103% | 75.6%
11 | O=c1[nH]c2ccc(Cl)cc2cc1CSc1ccc(Nc2nccc(-c3ccc(Cl)cc3)n2)cc1 | 62.1% | 66% | 90.8% | 93.8% | -27.6% (active) | 82.1% | 33.3% | -41.8% (active) | 75.2% | 4.59% (active) | 4.82% (active) | 59.3% | 57.5% | 47% | 58.5% | 105% | 45.7% | 96.9% | 84.4%
12 | O=C(CNc1nc(-c2ccccc2)cs1)Nc1ccc(Cl)cc1 | -93.8% (active) | -62.5% (active) | -98% (active) | -76.1% (active) | -51.2% (active) | -71.9% (active) | -80.2% (active) | -49.8% (active) | -72.8% (active) | -80.1% (active) | -93.3% (active) | -16.4% (active) | -90.3% (active) | -94.3% (active) | -49% (active) | -96.9% (active) | -98.8% (active) | -78.8% (active) | -90.9% (active)
13 | COc1ccc(C2NC(=S)NC(C)=C2C(=O)OC(C)C)cc1OC (centres undefined) | 111% | 94.8% | 96.8% | 103% | 114% | 101% | 102% | 114% | 93.2% | 140% | 110% | 105% | 95.7% | 105% | 107% | 97.4% | 103% | 119% | 105%
14 | CN1C(=O)N(C)C2SC(N/N=C/c3cccs3)=NC21 (centres undefined) | 38.4% | 68.2% | 69.3% | 37.7% | 13.2% | 55.6% | -14.6% (active) | 44.2% | 37.3% | 26.8% | 49.5% | 11.8% | 24.6% | 27.3% | 35.7% | 7.99% (active) | 4.32% (active) | 50.3% | 7.65% (active)
15 | COc1cc2c3c(n(CCCNCCO)c(=O)c2cc1OC)-c1nc2c(cc1C3=O)OCO2 | -45% (active) | -88.5% (active) | 16.8% | 0.0851% (active) | -43.9% (active) | 7.23% (active) | 2.99% (active) | 35.6% | -25.9% (active) | 2.13% (active) | 6.05% (active) | 10.7% | 46.7% | 1.28% (active) | 19.1% | -8.95% (active) | -57.1% (active) | 80.2% | 23.7%
16 | O=C(N/C(=C1/OCCN1Cc1ccccc1)[P+](c1ccccc1)(c1ccccc1)c1ccccc1)c1ccccc1 | -5.42% (active) | -5.51% (active) | 58.7% | 44.8% | 3.22% (active) | -16.5% (active) | -6.25% (active) | 47.6% | 4.98% (active) | 4.11% (active) | -15.1% (active) | 8.08% (active) | -60.6% (active) | 0.242% (active) | 21.1% | 31.4% | 25.3% | -4.84% (active) | 19.4%
